Source: PubChem BioAssay
HT1080 IDH1KD tx = kills HT-1080 cells with IDH1 knockdown. HT-1080 IDH1 knockdown viability, ATP luminescence, 48 h. Potency, µM (doses to about 46.1 µM), inactives show at the top dose activity, negative = toxicity, hits mostly cytotoxic. hit rate 2% among 360,000. AID 686971;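 further: potency means the concentration at half of the fitted maximal effect; 0% = DMSO wells and -100% = cell-free medium wells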
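Assay cells: HT-1080 with IDH1 knockdown, 750 per well, RPMI/5% FBS. Exposure: 48 h at 37 °C following 2 h pre-incubation. Read: CellTiter-Glo luminescence; fitted concentration-response, curve class assigned.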
DT40 TDP1 CPT = growth inhibition of DT40 Tdp1-/-;hTDP1 cells with camptothecin (screen for TDP1 inhibitors); chicken DT40 Tdp1-/-;hTDP1 cells + 20 nM CPT, ATP luminescence, 48 h; Potency, µM (top dose mostly 46.2 µM), for inactives: top-dose activity change, negative = growth inhibition, hits mostly inhibitors; hit rate 12% among 420,000; further: potency means the concentration at half of the fitted maximal effect; nearly all actives have a fitted effect of over 55% in size
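Cell growth measured by CellTiter-Glo luminescence after a minimum 48 h, 37 C compound exposure with 20 nM CPT in Tdp1-knockout DT40 cells stably expressing hTDP1, seeded 400/well; qHTS titration format.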
IL1B secr inh = inflammasome signaling inhibition, IL-1 beta readout | THP-1 LPS/ATP IL-1B secretion, AlphaLISA, 16 h; hits give low values | hit rate 4.7% among 360,000 | AID 743279 | activity change, % at 57.5 µM; in the data active means activity change below about -50%; inconclusive means mostly about -30% to -49%
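THP-1 cells pretreated 1 hr with compounds (up to 57.5 uM final), then stimulated with LPS (250 ng/mL final) plus ATP (1.25 mM final); secreted IL-1B measured by AlphaLISA after 16 hr, decreased signal indicating inhibition.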
HT1080-NT tox = kills 2HG-producing HT-1080-NT fibrosarcoma cells | AID 686970 | HT-1080-NT fibrosarcoma viability, CellTiter-Glo ATP luminescence, 48 h | hit rate 1.6% among 360,000 | Potency, µM (doses to about 46.1 µM), inactives show at the highest dose activity, negative = less viability, most hits filed as cytotoxic;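 further: NT is the 2HG producing partner of a matched IDH1 knockdown line; potency means the concentration at half of the fitted maximal effect; 0% = DMSO-treated cells and -100% = media-only wells without cells; nearly all actives have a fitted effect of over 55% in size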
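A 48-hour cytotoxicity screen used HT-1080-NT cells plated 2 hours before compound delivery. ATP-based CellTiter-Glo luminescence measured viability, normalized to DMSO and no-cell controls.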
TDP1 cell noCPT = qHTS for Inhibitors of human tyrosyl-DNA phosphodiesterase 1 (TDP1): qHTS in cells in absence of CPT | DT40 Tdp1-/- hTDP1 cells, no CPT, ATP luminescence, 48 h | Potency, µM (series often up to 46.2 µM), inactives show at the highest dose activity change, negative = growth inhibition, usual class: inhibitors | hit rate 15% among 420,000; further: potency means the concentration at half of the fitted maximal effect; nearly all actives have a fitted effect of over 55% in size
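Seeded 400 DT40-hTDP1 cells/well (vehicle DMSO, no 20 nM CPT); pinned compounds; ≥48 hr at 37 °C; CellTiter-Glo luminescence as viability measure.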
ELG1 DNA repair = blocks ELG1-dependent DNA repair in HEK293T cells; Potency, µM (top dose mostly 46.1 µM), without a hit: at the highest dose activity change, negative = inhibition, hits mostly inhibitors; HEK293T ELG1-luciferase reporter, luminescence, 16 h; DNA damage induced by 5-fluorouridine; hit rate 2.3% among 330,000; further: potency means the concentration at half of the fitted maximal effect; nearly all actives have a fitted effect of over 55% in size
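Reporter activity after DNA damage by 5-fluorouridine is monitored. Compound-treated cells incubate 16 hr at 37 °C, then ONE-Glo is added for 30 min before luminescence reading.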
The depositor's hits bear a star; ? = inconclusive; . = not tested or not shown. Only some compounds are listed: those with a hit (about 19% of all), similar ones and a draw of the others. Unless noted, the call rests on the fitted dose curve; in most records, active means well fitted curve in the direction sought with a large enough effect; inconclusive means small, poorly fitted or top-dose-only effect, or another doubt; inactive means no such curve, though single readings can be large; an effect the other way counts as inactive or inconclusive. Unless noted, on the % scale 0 is the no-effect control and ±100 the full control effect.

SMILES | HT1080 IDH1KD tx | DT40 TDP1 CPT | IL1B secr inh | HT1080-NT tox | TDP1 cell noCPT | ELG1 DNA repair
COc1cc(CCCN2CCNC[C@@H]2Cc2ccccc2)cc(OC)c1OC | 3% | -10% | -21 | 4% | 6% | 30%
COC(=O)[C@]1(C)N[C@H](CN(C)C(=O)c2ccc(F)cc2)[C@@H]2C(=O)N(Cc3ccccc3)C(=O)[C@@H]21 | 9% | -28% | -21 | 8% | 1% | 8%
CCCc1nnc(NC(=O)CCC(=O)N2CCN(Cc3ccccc3)CC2)s1 | 11% | -19% | 46 | 2% | 14% | 2%
Cc1ccc(-n2ncc(C(=O)NCCN3CCOCC3)c2C2CCN(C(=O)OC(C)(C)C)CC2)c(C)c1 | . | 0% | . | . | ? | .
Cc1ccc(C)c(CNC(=O)c2sc3ncnc(N(C)C4CCCCC4)c3c2C)c1 | . | 23µM* | . | . | ? | .
Cc1nn(-c2ccc(F)cc2)c(Cl)c1/C=C1\C(=O)Nc2ccccc21 | 5.2µM* | 6.5µM* | 0 | ? | 8.2µM* | ?
Cc1ccc(NC2=C(Cl)C(=O)OC2OC(C)C)cc1 (stereo not drawn) | 2% | -17% | -7 | 1% | -28% | 7%
CCOC(=O)CNC(=O)CN1CCC(c2nc3ccccc3[nH]2)CC1 | 0% | -4% | 5 | 0% | -20% | 20%
CCn1c(=O)cc(SCC(=O)Nc2cc(OC)c(OC)c(OC)c2)c2ccccc21 | -4% | 23µM* | -6 | -1% | ? | 0%
COc1cc(=O)n2c(c1C(=O)N(C)Cc1nonc1C)CCN(C(=O)c1cc(C)cc(C)c1)CC2 | . | 9% | . | . | -1% | .
Cc1ccc(Cl)cc1-n1c(SCC(=O)NCCC2=CCCCC2)nc2n[nH]c(C)c2c1=N | ? | ? | 0 | ? | -23% | 3%
CC(=O)c1ccc(NC(=O)CCCSc2nc(-c3ccco3)cc(C(F)(F)F)n2)cc1 | . | 23µM* | . | . | 16µM* | .
COc1cc(C(=O)N(Cc2ccccc2)c2cccc(C)c2)ccc1OCC(=O)N1CCOCC1 | -3% | ? | -17 | 0% | 16µM* | .
O=C(Nc1ccccc1)C1=C[C@@H](c2coc3ccccc3c2=O)C[C@@H](OCc2ccc(CO)cc2)O1 | -6% | ? | 4 | -1% | 15µM* | ?
Nc1ncccc1OCc1ccc(Br)cc1 | -9% | -27% | -10 | -17% | 18µM* | ?
CN1CCN(c2ccc(CNC(=O)C3(C)Cc4c(-c5ccccc5)ccnc4O3)cc2)CC1 (stereo not drawn) | -16% | 26µM* | -22 | -8% | 21µM* | .
O=c1cc(CSc2ccccc2)[nH]c2ccc(F)cc12 | . | 12µM* | . | . | 16µM* | .
CNC(=S)N1N=C(c2ccc(C)cc2)CC1c1ccc(N(C)C)cc1 (stereo not drawn) | 10% | -23% | -7 | -5% | ? | ?
CC1=C(C(=O)O)N2C(=O)[C@@H](NC(=O)[C@H](N)C3=CCC=CC3)[C@H]2SC1 | . | ? | . | . | -14% | .
CCCCCCCCCn1c2c(c(=N)c3c1CCC3)CCC2 | ? | 0.058µM* | -97* | 1.5µM* | 0.018µM* | ?
CS(=O)(=O)Nc1ccc(C2=NN(C(=O)c3ccccc3)C(c3cccs3)C2)cc1 (stereo not drawn) | -10% | ? | ? | -10% | ? | ?
Cc1cccc(/C=N/NC(=O)c2ccc(NC(=O)c3ccc(Cl)cc3)cc2)n1 | 18µM* | ? | 48 | 18µM* | ? | 1%
COc1ccc(C2=C(Nc3ccc(Br)c(C)c3)c3ccccc3C2=O)cc1 | . | 7.3µM* | . | . | 12µM* | .
